Pin1 inh: qHTS Assay to Find Inhibitors of Pin1; Peptidyl-prolyl cis-trans isomerase NIMA-interacting 1 (Homo sapiens), Q13526; Pin1 FP peptide displacement, HiFluor488, 10 min; Potency, µM (series often up to 115 µM), hits mostly inhibitors; 390,000 tested, 0.009% active; AID 504891, 2011; active = well fitted inhibition curve with a large enough effect in the polarisation, with a control signal flat, not every such curve was filed as active; inconclusive = small, poorly fitted or top-dose-only effect, or effect the other way, or a change in a side signal; inactive = no such curve, though single readings can be large or run the other way; the % refers to the polarisation
Target sequence (Q13526 whole entry, looked up): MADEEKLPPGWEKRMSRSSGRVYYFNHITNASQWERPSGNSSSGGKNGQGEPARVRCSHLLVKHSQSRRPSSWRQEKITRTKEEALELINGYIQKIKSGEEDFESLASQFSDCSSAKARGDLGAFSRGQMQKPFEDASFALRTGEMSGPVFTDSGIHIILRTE
PI4K2A block: qHTS for small molecular inhibitors of PI4K2A; Phosphatidylinositol 4-kinase type 2-alpha (Homo sapiens), Q9BTU6; purified PI4K2A, ADP-Glo luminescence, 1 h; stronger effect = lower value; activity change, negative = inhibition, % at 76.9 µM; 420,000 tested, 0.13% active; AID 1346378, 2018; in the data active = activity change below about -50%; inconclusive = mostly about -30% to -49%
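PI4K2A activity was measured by ADP-Glo luminescence: enzyme (4 ug/mL stock) and phosphatidylinositol (1.2 mM stock) in Tris pH 7.5/MgCl2/EGTA/Triton X-100 buffer were reacted with ATP (300 microM stock) for one hour at ambient temperature.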
Tb PGK inh: qHTS Assay to Find Inhibitors of Phosphoglycerate Kinase. 380,000 tested, 0.043% active. Phosphoglycerate kinase, glycosomal (Trypanosoma brucei brucei), P07378. AID 602233, 2012. Potency, µM (highest dose often 57.5 µM), actives largely listed as inhibitors. PGK/GAPDH coupled, Kinase-Glo luminescence, 60 min; also: nearly all actives have a fitted effect of over 60% in size
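Luminescent ATP detection (Kinase-Glo Plus) follows a 60-minute room-temperature incubation, with wells lacking PGK as controls. Buffer: 100 mM TEA (pH 7.6), 5 mM MgCl2, 0.01% Tween-20. Coupling enzyme GAPDH (100 nM final) supplies unstable 1,3-BPG in-well.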
Tb PFK inh: qHTS Assay to Find Inhibitors of T. brucei phosphofructokinase. T. brucei PFK, ADP-Glo luminescence. AID 485367, 2010. ATP-dependent 6-phosphofructokinase (Trypanosoma brucei brucei), O15648. 330,000 tested, 0.17% active. Potency, µM (series often up to 57.5 µM), hits mostly inhibitors; also: nearly all actives have a fitted effect of over 60% in size
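Compounds were pin-transferred as a titration series up to 57 uM into substrate buffer (0.5 mM F6P, 0.1 mM ATP, pH 8.0), then 1.25 nM PFK was added and reactions ran 45 min before ADP-Glo detection.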
PI5P4Ka inh: qHTS for Inhibitors of phosphatidylinositol 5-phosphate 4-kinase (PI5P4K). AID 652105, 2013. 330,000 tested, 1.2% active. PI5P4Kalpha enzyme, ADP-Glo luminescence, 60 min; stronger effect = lower value. max response, %; active = max response of -50% or lower; inconclusive = between -30% and -50%; inactive = -30% or higher; also: value at the top dose of about 77 µM
Target sequence (P48426 whole entry, looked up): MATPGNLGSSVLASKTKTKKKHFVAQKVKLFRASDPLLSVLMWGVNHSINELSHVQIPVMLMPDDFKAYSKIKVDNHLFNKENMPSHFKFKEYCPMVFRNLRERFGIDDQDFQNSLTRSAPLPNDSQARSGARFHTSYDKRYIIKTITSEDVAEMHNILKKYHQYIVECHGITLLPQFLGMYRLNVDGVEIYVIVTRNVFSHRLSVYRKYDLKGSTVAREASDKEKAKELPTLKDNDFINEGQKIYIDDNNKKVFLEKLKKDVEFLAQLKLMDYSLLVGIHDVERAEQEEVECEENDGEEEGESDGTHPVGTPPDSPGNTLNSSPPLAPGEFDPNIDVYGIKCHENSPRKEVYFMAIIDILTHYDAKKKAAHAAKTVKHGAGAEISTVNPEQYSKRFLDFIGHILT
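Luminescence from ADP-Glo served as readout of PI5P4Kalpha activity in a qHTS format. Reaction: enzyme, substrate, compound, ATP at 5 microM final, 60 min at RT.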
Of the large screens only hits and unclear results are named; the others gave an inactive call. Many of the other results were omitted from the sample, so hits are more common in it than they were. Unless noted, calls follow the shape of the dose curve; as a rule, active = well fitted curve in the direction sought with a large enough effect; inconclusive = small, poorly fitted or top-dose-only effect, or another doubt; inactive = no such curve, though single readings can be large; an effect the other way counts as inactive or inconclusive.

CC(C)(C)OC(=O)NCc1nnc(-c2cc3ccccc3[nH]2)o1	none (no result: PI4K2A block, Tb PGK inh, Tb PFK inh, PI5P4Ka inh)
COc1cc(/C=C2\SC(c3ccc(C)cc3)=NC2=O)cc(OC)c1OC	Pin1 inh inconclusive (no result: Tb PGK inh, PI5P4Ka inh)
Cc1cccc(Nc2nnc(SCC(O)=C(C#N)c3nc4ccccc4[nH]3)s2)c1	PI5P4Ka inh -61 (no result: Tb PFK inh)
CCOc1ccc(-c2cc(N3C(=O)Nc4ccccc4N3O)n[nH]2)cc1	none
Cc1cccc(C)c1NC(=O)[C@@H]1CC(=O)O[C@@H]1c1ccccc1	none (no result: Pin1 inh, Tb PGK inh, Tb PFK inh, PI5P4Ka inh)
CNC(=O)c1c(I)c(NC(=O)CCCCC(=O)Nc2c(I)c(C(=O)O)c(I)c(C(=O)NC)c2I)c(I)c(C(=O)O)c1I	none (no result: Pin1 inh, Tb PGK inh, Tb PFK inh, PI5P4Ka inh)
CC(=O)c1c(C)[nH]c(C(=O)OCC(=O)Nc2ncc(Cl)c(C)c2Cl)c1C	PI5P4Ka inh -54
CN(C)S(=O)(=O)c1cc(NC(=O)COC(=O)/C=C/c2ccco2)ccc1Cl	Pin1 inh inconclusive, Tb PGK inh inconclusive, PI5P4Ka inh -71.5
NC[C@H]1O[C@H](O[C@H]2[C@H](O[C@@H]3O[C@H](CO)[C@@H](O)[C@H]3O)C(O)[C@H](N)C[C@@H]2N)[C@H](N)[C@@H](O)[C@@H]1O (stereo not given in full)	none (no result: Pin1 inh, Tb PGK inh, Tb PFK inh, PI5P4Ka inh)
C/C(N)=C(/C#N)C(=O)CSc1nnc(Nc2c(C)cccc2C)s1	Pin1 inh inconclusive, Tb PGK inh inconclusive, Tb PFK inh inconclusive, PI5P4Ka inh -100.0
O=C1c2ccccc2C(=O)N1c1cccc(=O)[nH]1	none (no result: PI4K2A block, Tb PGK inh, Tb PFK inh, PI5P4Ka inh)
O=C(NC1CCCC1)c1ccc2nc(-c3ccco3)c(-c3ccco3)nc2c1	PI4K2A block inconclusive, PI5P4Ka inh -62.9 (no result: Pin1 inh)
O=C(O)c1ccccc1NS(=O)(=O)c1ccc(NN=Cc2cccc(Cl)c2)c([N+](=O)[O-])c1	Tb PGK inh inconclusive, PI5P4Ka inh -65.9 (no result: Pin1 inh)
C=CS(=O)(=O)c1sc(Cl)c(N2CCOCC2)c1[N+](=O)[O-]	Pin1 inh inconclusive, PI5P4Ka inh -104.6
CC(=O)Nc1ccc2c(=O)n(-c3ccccc3)sc2c1	PI5P4Ka inh -104.9 (no result: Pin1 inh, Tb PFK inh)
NS(=O)(=O)c1ccc(N/N=C/c2ccccc2C(=O)O)c([N+](=O)[O-])c1	none
Cc1ccc(NS(=O)(=O)c2ccc3c(c2)CCC(=O)N3)cc1F	none (no result: PI4K2A block, Tb PGK inh, Tb PFK inh, PI5P4Ka inh)
Cc1ccc(S(=O)(=O)n2c(N)nc3ccccc32)cc1	none
O=C(O)c1ccc2nc(-c3cc4cccc(O)c4oc3=O)[nH]c2c1	PI4K2A block -53.6, Tb PFK inh inconclusive (no result: Pin1 inh, Tb PGK inh, PI5P4Ka inh)
O=C(NCCO)c1ccc2nc(-c3ccco3)c(-c3ccco3)nc2c1	PI4K2A block inconclusive (no result: Pin1 inh)
O=[N+]([O-])c1ccccc1NC(=S)N/N=C/c1ccc(O)c(O)c1	PI5P4Ka inh -63.1
Cc1ccc(-c2ccc(C(=O)Nc3ccccc3)o2)c2ccccc12	PI4K2A block -55.3
CC1=CN2C(=N)/C(=C/c3ccc([N+](=O)[O-])o3)C(=O)N=C2S1	Pin1 inh inconclusive, PI5P4Ka inh -67
C=CCn1c(CNC(=O)c2cccs2)nnc1SCC(=O)c1ccc(Br)cc1	none (no result: PI5P4Ka inh)
CCOc1cccc(/C=N/NC(=S)Nc2ccccc2[N+](=O)[O-])c1O	none
COc1ccc(C2C(C#N)=C(N)SC(N)=C2C#N)cc1OC	Pin1 inh inconclusive, PI5P4Ka inh -60
COC(c1ccccc1)(c1ccccc1)[C@H](Oc1nc(C)cc(C)n1)C(=O)O	none (no result: Pin1 inh, Tb PGK inh, Tb PFK inh, PI5P4Ka inh)
O=C(N/N=C\c1cccc([N+](=O)[O-])c1O)C1COc2ccccc2O1 (stereo not given)	PI5P4Ka inh -69
COc1cc(NC(=O)C2CCCN(S(=O)(=O)c3ccc(Cl)s3)C2)cc(OC)c1 (stereo not given)	none (no result: Pin1 inh, Tb PGK inh, Tb PFK inh, PI5P4Ka inh)
COc1ccc(C2Nc3ccccc3C(=O)N2CCO)cc1COc1ccc(NC(C)=O)cc1 (stereo not given)	none (no result: PI4K2A block, Tb PGK inh, Tb PFK inh, PI5P4Ka inh)
CCOC(=O)C1CCN(C(=O)Nc2ccc3nc(-c4ccco4)c(-c4ccco4)nc3c2)CC1	Pin1 inh inconclusive, PI4K2A block inconclusive, Tb PGK inh inconclusive, Tb PFK inh inconclusive, PI5P4Ka inh -70.2
Cc1cc2c(s1)c1cnn(Cc3cccc(C(F)(F)F)c3F)c(=O)c1n2C	none (no result: PI4K2A block, Tb PGK inh, Tb PFK inh, PI5P4Ka inh)
Cn1c2ccsc2c2cnn(Cc3ccccc3F)c(=O)c21	none (no result: PI4K2A block, Tb PGK inh, Tb PFK inh, PI5P4Ka inh)
